The source of these data is ChEMBL document CHEMBL4513216, “Probing the Open Global Health Chemical Diversity Library for Multistage-Active Starting Points for Next-Generation Antimalarials” (ACS Infect Dis, 2020).

The whole screen tested about 69,000 compounds, of which about 8,600 (12%) showed an effect of 50% or more. The entries come from a sample that favours strong results as a whole.

For this assay, the system named is Plasmodium berghei. As to the kind of experiment: Screen against P. berghei liver stage (PbLuc), transformed with Luciferase, at 10uM. The following applies: tested at 10 uM. It is filed as functional, HepG2.
For `CC(C)COc1cncc(NCC(O)c2ccco2)n1` (centres undefined), the INHIBITION is reported as 20.8%.
In the case of `CC(Cn1cncn1)Nc1ccc(-c2nccn2C)nn1` (centres undefined) it was 9.91%; in that of `CCCOc1ccc(CN)c(OC(F)F)c1`, 45.2%; in that of `CCCn1cc(NC(=O)NCC2CCS(=O)(=O)C2)nn1` (centres undefined), 16.6%.
Next, `CN(C(=O)Cn1nnnc1C(C)(C)C)c1ccccc1`: 50.8%; `Cc1ccoc1C(=O)N1CC[C@H]2[C@H](C[C@@H](CN3CCCC3)N2C)C1`: 47.4%; `CN(Cc1nnc(C2CC2)n1C)C1CCN(CCc2ccncc2)C1` (centres undefined): -11.2%.
For `COc1cc(C(C)=O)ccc1OC12CCCN(CC1)C2` (centres undefined), the INHIBITION was 47.7%.
On to `c1cc(CN2CC[C@H]3CO[C@H](CN4CCOCC4)[C@H]3C2)cs1`, for which the INHIBITION is on record as 2.59%.
Next, `Cc1ncc(CN(C)Cn2nc(-c3ccccc3)oc2=O)s1`: 3.41%.
Next, `Cn1nc(COc2cccnc2)c2c1CCN(c1cnccn1)C2`: 53.5%.
Next, `Fc1cnc(N2CCO[C@H]3CN(CC4CCCCC4)C[C@H]32)nc1`: 30.3%; `Cc1ccc(NC(=O)c2ccc(N3CCCCC3)nn2)c(Cl)c1`: 11.3%.
As to `Cn1cccc1C(=O)N1C[C@@H]2CCN(c3cccnc3)C[C@@H]2C1`, the INHIBITION is 36.9%.
With `CC(C)(C)c1nc(CN(Cc2cccnc2)C2CN3CCC2CC3)no1` (centres undefined), the INHIBITION is 54.8%.
Next, `O=C(Nc1cccnc1)[C@@H]1C[C@H]2OCC[C@H]2N(Cc2ccsc2)C1`: -2.84%.
Consider `Cc1nnc2ccc(N3CCN(CCc4ccccn4)CC3)nn12`, for which the INHIBITION is recorded as -57.4%.
`CC(C)(C)c1nc(CN2CCC(c3ccnn3CCO)CC2)no1`: the INHIBITION is recorded as -17%.
In the case of `Cc1cccc(C(=O)N2CCN(CCC(C)C)CC2)n1` it was 50.3%; in that of `Cc1nn(C)cc1CN1CCc2nc(-c3cccnc3)nc(O)c2C1`, 38.8%; in that of `CCSc1ccc(C(=O)N2CCCCC2C(=O)N2CCCC2)cn1` (centres undefined), 20.4%.
In the case of `CCC(CC)C(O)CNC(=O)Cc1c[nH]c2ncccc12` (centres undefined) it was 2.38%.
Turning to `Cc1ccc2c(c1)Oc1ncccc1C(=O)N2`, the INHIBITION is given as 48.2%.
In the case of `O=C(Nc1ccccc1OCCc1ccccn1)N1CCOCC(O)C1` (centres undefined) it was 12.3%; in that of `O=C([C@@H]1C[C@@H]2CCN(C3CCOCC3)C[C@H]2O1)N1CCOCC1`, -28%.
In the case of `CN1CC2(CCCN(c3nc(N)nc4c3CCCC4)C2)OC1=O` (centres undefined) it was 45.6%; in that of `Cc1cc(-n2cccn2)ccc1CN1CCOCC(CN(C)C)C1` (centres undefined), 62.2%.
Next, `Cc1nc(CN2CCCC(CCNS(C)(=O)=O)C2)c[nH]1` (centres undefined): -1.53%; `CCN(CC1CCCO1)S(=O)(=O)N1CCCCCC1` (centres undefined): -9.21%; `CNS(=O)(=O)c1cccc(CNc2nccc(C(F)(F)F)n2)c1`: 71.3%.
For the molecule `O=C(NCCCN1CCOCC1)c1ccn(COc2ccccc2)n1`, the INHIBITION was -8.07%.
Next, `CCc1nc2c(N3CCC4(CC3)CC(=O)N(CC)C4)ncnc2o1`: 26.8%; `CCOC(C)c1nccn1Cc1c(C)noc1C` (centres undefined): 3.19%; `Cn1cnnc1CCC(=O)N1CCCC(OCc2cccnc2)C1` (centres undefined): 51%.
Consider `Fc1ccc(CN2CCOC[C@H](Oc3cccnc3)C2)cc1`, for which the INHIBITION is reported as 38.1%.
In the case of `Cc1n[nH]cc1CNCC1(c2ccc3c(c2)OCO3)CCOCC1` it was -21.4%.
As for `Cn1ccc(C(=O)N2CCCC2c2cc(CCO)[nH]n2)n1` (centres undefined), the INHIBITION is on record as 28.69%.
Take `CCS(=O)(=O)N1CCc2c(cccc2NC(=O)NCCO)C1`: the INHIBITION is recorded as 50.8%.
In the case of `CCOc1nc2cnccc2n(CC(=O)NCc2ccco2)c1=O` it was 46.7%; in that of `O=S(=O)(Cc1ccc(F)cc1F)NCCOc1cccnc1`, 46.1%; in that of `CCc1ccc(S(=O)(=O)N2CCN(CCn3ccnc3)CC2)cc1`, 51.2%.
In the case of `CC(C)N1CCOC(CC(=O)N2CC(c3ccncc3)C2)C1` (centres undefined), the INHIBITION amounted to 31.2%.
On to `CC(=O)N1CCCC(Cc2cnc(C(=O)N3CCC(C)CC3)cn2)C1` (centres undefined), for which the INHIBITION turned out to be 6.32%.
In the case of `CCc1ccccc1NC(=O)c1cnn(C)c1C` it was 21.5%; in that of `NCC1Cc2cc(-c3nccc(N4CCC(O)CC4)n3)cc(F)c2O1` (centres undefined), 20.5%; in that of `O=C(CN1CCCC1Cn1cncn1)NCCOc1cccc(F)c1` (centres undefined), 20.1%.
Next, `CCOC(=O)c1sc(NC(=O)C(C)(C)C)c(C#N)c1C`: -43.6%; `O=C(CC1CCCC1)N1C[C@@H]2CCN(c3cccnc3)C[C@@H]2C1`: 60.7%.
Turning to `CN(C)CC(=O)N1CC(c2nn(C)c3nccnc23)C1`, the INHIBITION is listed as -0.902%.
In the case of `CN(C)c1cc(N(C)Cc2cc(C(C)(C)C)n[nH]2)ncn1` it was -82.7%.
Next, `Cc1cc(N2CCN(C(=O)CCc3scnc3C)CC2)nc(N)n1`: -6.72%; `Cc1ncc(CNC(=O)NCc2c(F)cccc2OC(F)F)s1`: 10.7%.
Take `O=C1CCC(C(=O)N2CCOC(Cc3ccccc3Cl)C2)=NN1` (centres undefined): the INHIBITION turned out to be 71.1%.
Next, `COc1ccccc1-c1nnc2n1N=C(N)C(C#N)S2` (centres undefined): 34.3%; `Cn1cccc1C(=O)N1CCO[C@@H]2CN(Cc3ccco3)C[C@@H]2C1`: 15.8%; `CCCc1cc(=O)[nH]c(-c2ccccc2CN(C)CCn2cccn2)n1`: 16.1%.
In the case of `Cc1nc2c(c(NCCc3nc4c(s3)CCCC4)n1)CCNCC2` it was 25.8%; in that of `CC(=O)Nc1ccc(C(=O)N(C)Cc2ccc(F)cc2F)s1`, 56%.
Next, `O=C(N1CCCC1)N1CCN(Cc2cccnc2)c2ncccc2C1`: 31.2%; `Cc1cccnc1CN1CC[C@@](C)(O)[C@H](Oc2ccccc2)C1`: 24.4%.
Regarding `Cc1c(NC(=O)CN2CCC(Oc3cnccn3)CC2)cnn1C`, the INHIBITION is listed as 0.696%.
In the case of `CNc1cccc(C2CCCN(C(=O)c3ccncc3)C2)n1` (centres undefined) it was 42.1%; in that of `CN1CCN(c2nc(O)c3c(-c4ccccn4)ccnc3n2)CC1`, -33.2%; in that of `COc1cccc(OCC2CCCN(C(=O)CCCn3cccn3)C2)c1` (centres undefined), 16.9%.
Next, `COc1ccccc1CN1CCc2c(nc(-c3ccccn3)[nH]c2=O)C1`: 25.6%.
On to `CCn1cnnc1C1CCN(C(=O)c2cccc(OC)c2OC)CC1`, for which the INHIBITION came to 22.3%.
In the case of `O=C(NC1CC1)N1Cc2[nH]nc(COc3cccnc3)c2C1` it was -4.02%; in that of `Cn1cc(C(=O)N2CCCC(Cc3nccs3)C2)cn1` (centres undefined), 20.2%; in that of `Cc1nn(C)c2cnn(Cc3ccc(C(=O)NCC4CC4)o3)c12`, 38.3%.
For the molecule `CN(c1ncccc1CNC(=O)c1cscn1)C1CCCCC1`, the INHIBITION is on record as 26%.
As for `Cc1cccc(-c2noc(CN3CCC(N4CCNC4=O)CC3)n2)c1`, the INHIBITION was determined as 41.1%.
For the molecule `O=C(CCN1CCOC(Cn2cccn2)C1)NC1CCCCC1` (centres undefined), the INHIBITION stood at -107%.
In the case of `Cc1noc([C@@H]2CC[C@@H]3[C@@H](CCN3S(C)(=O)=O)O2)n1` it was -10.3%; in that of `CC[C@@H](CO)Nc1nccc(-c2c[nH]c3cc(C(=O)OC)ccc23)n1`, 69.3%; in that of `CC(=O)NCCNC(=O)c1nc(C2CC2)n(-c2ccccc2Cl)n1`, 8.46%.
`Cc1nc(-c2cncnc2C2CCCNC2)no1` (centres undefined): the INHIBITION is on record as -3.45%.
In the case of `CC(C)OC[C@H]1CCC[C@]12CN(C(=O)C1CCOCC1)CCO2` it was 27.6%; in that of `Cc1ccc(CN2CC[C@H]3OCC[C@@H](C(=O)N4CCCCO4)[C@@H]3C2)o1`, 61.5%.
Turning to `CNC(=O)[C@H]1C[C@@H]2CCN(Cc3nccs3)C[C@H]2O1`, the INHIBITION was determined as 26.4%.
Next, `C[C@H]1C[C@H]2CN(Cc3ccccn3)CC[C@@H]2O1`: 46.2%; `COc1ccc(CN(C)CCS(=O)(=O)c2ccc(Cl)cc2)cc1OC`: 68.8%.
In the case of `Cc1cc(C)c2cc(CNCc3cccnc3)c3nn(C)c(=O)n3c2c1`, the INHIBITION is 50.1%.
`Cc1nnc(C(C)N2CCCN(Cc3ccc(C#N)cc3)CC2)o1` (centres undefined): the INHIBITION was 24%.
Next, `CCn1cc(NC(=O)c2cccc(OCC(F)(F)F)n2)cn1`: 51.5%; `O=C(NCc1ccccc1CN1CCC(O)CC1)Nc1ccncc1`: -8.19%.
Next, `Cc1cnc(C(=O)N2C[C@H](N3CCOCC3)[C@@H]3OCCC[C@@H]32)cn1`: 45.7%; `Cc1ccccc1CN(CCN(C)C)Cc1ccccc1C(=O)O`: 2.18%; `Cc1cc2cccc(NC(=O)N3CC[C@H]4CC[C@@H](C3)N4C)c2o1`: -4.01%.
Regarding `COc1cc(C(=O)N2CC(Oc3ccccc3Cl)C2)ccn1`, the INHIBITION was 27.5%.
Turning to `Cc1cnn(CC2CN(Cc3nc(C)no3)CCO2)c1` (centres undefined), the INHIBITION turned out to be 4.71%.
For the molecule `CCc1cc2cc(OC)c(OC)cc2nc1SCCN1CCCCC1`, the INHIBITION came out at 43.4%.
Next, `Cc1nc(CN2CCc3ncnc(-c4ccccc4)c3CC2)cs1`: 6.6%.
In the case of `Cc1cc(F)ccc1C(=O)N1CCN(C)C2(CCC(=O)N(C)CC2)C1` (centres undefined) it was 25.8%; in that of `O=C(NC1CC1)c1ccc2ccc(N3CCN(CC4CC4)CC3)n2c1`, 34.9%; in that of `c1cn2c(n1)CN(C1CCOCC1)CC(CN1CCCC1)C2` (centres undefined), 29%.
In the case of `CCOCCCNc1ncc(-c2onc(C)c2C)c(-c2ccco2)n1` it was 27.465%; in that of `CCOCc1nc(N2CCCC2)sc1C(=O)NCCC(=O)OCC`, 2.55%; in that of `COc1c(CNC2CCOc3c(Cl)cccc32)c(C(C)C)nn1C` (centres undefined), -69%.
As for `COCCC(=O)N1CCCC(c2nc(O)cc(-c3ccncc3)n2)C1` (centres undefined), the INHIBITION is 28%.
In the case of `Cc1csc(CN2CC[C@H]3C[C@H](C)O[C@@H]3C2)n1` it was 15.4%; in that of `Cc1nc(N2CCOCC2)ncc1-c1cc(O)nc(N2CCCC2)n1`, -27.1%; in that of `Cc1ccccc1-n1cc(-c2ccnc(N[C@H](CO)C(C)C)n2)cn1`, 68.2%.
Next, `O=C([C@H]1C[C@H]2OCC[C@H]2N(Cc2ccoc2)C1)N1CCCO1`: 19.4%.
Next, `CSc1ccc(CNc2ccccc2CN2CCC(O)CC2)cc1`: -23.1%.
